Assay outcomes (PubChem BioAssay)
This is a sample that favours compounds with a hit; in the whole collection about 4.1% have one here.
hgDAF-12 ag = activates the H. glycines DAF-12 receptor ligand-binding domain; HEK293 GAL4-hgDAF12 UAS-luciferase reporter, agonist luminescence; normalized to butyrate control; 370,000 compounds, 1.8% hits; AID 687014; activation, % at 6.8 µM;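 active means activation above a cutoff set at the mean of all screened compounds plus 3 SD, cut at about 10% in these data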
DAX1 inh-1 = blocks DAX1 repression of SF-1 activated StAR promoter; HEK293T StAR-luciferase reporter, SF-1/DAX-1 repression relief; inhibition, % at 6.8 µM; 370,000 compounds, 1.1% hits;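 active means inhibition above the mean over all tested compounds plus 3 SD, cut at about 3.6% in these data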;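 further: higher inhibition means more luminescence from relief of DAX-1 repression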
ssDAF-12 act = activates DAF-12 receptor from parasite S. stercoralis | 370,000 compounds, 1% hits | AID 652126 | HEK293 ssDAF-12/GRIP1 lit1-tk-luc reporter, luminescence; % of 3 µM dafachronic acid response | activation, % at 6.8 µM;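 active means activation above the mean over all tested compounds plus 3 SD, cut at about 0.9% in these data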
DAX1 inh-2 = inhibitors of human orphan nuclear receptor DAX1 (NR0B1); P51843; HEK293 Gal4-DAX1 luciferase reporter, luminescence; inhibition, % at 6.75 µM; 340,000 compounds, 0.99% hits; AID 504766;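 active means inhibition above the mean over all tested compounds plus 3 SD, cut at about 4.2% in these data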;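 further: inhibition shows as a rise in luminescence from relieved DAX1 repression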
Target sequence (P51843 207-470 limits assumed): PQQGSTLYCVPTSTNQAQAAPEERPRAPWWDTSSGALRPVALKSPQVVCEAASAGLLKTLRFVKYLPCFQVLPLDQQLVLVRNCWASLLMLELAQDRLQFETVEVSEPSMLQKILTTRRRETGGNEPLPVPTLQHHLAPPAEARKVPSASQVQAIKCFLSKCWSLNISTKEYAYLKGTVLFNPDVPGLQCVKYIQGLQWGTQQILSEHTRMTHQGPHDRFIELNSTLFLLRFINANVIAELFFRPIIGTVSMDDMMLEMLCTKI
hcDAF12 agonist = activators of H. contortus DAF-12 nuclear receptor. AID 652067. HEK293 hcDAF-12 lit1-tk-luc reporter, luminescence; 0% DMSO, 100% Δ7-dafachronic acid. activation, % at 6.8 µM. 370,000 compounds, 1.4% hits;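 active means activation above the mean of all tested compounds plus 3 SD, cut at about 5.5% in these data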
hgDAF12 ag = hgDAF-12 agonism, confirmation assay. shares compounds with hgDAF-12 ag. HEK293 GAL4-hgDAF12 luciferase reporter, agonist mode; percent of butyrate response. activation, % at 6.8 µM. AID 743050. 3,300 compounds, 80% hits;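 active means mean activation over triplicate wells above the hit cutoff derived from the earlier primary screen, cut at about 11% in these data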
LXRb DAF12 ctr = LXR-beta agonism as DAF-12 counter-screen; HEK293 Gal4-LXR luciferase reporter, 24 h; shares compounds with hgDAF-12 ag; 3,300 tested, under 10 active; activation, % at 6.8 µM; AID 743051;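 active means mean activation of the triplicate above a set limit carried over from the primary screen, none filed active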
Target sequence (P55055 whole entry, looked up, the tested form may be a part): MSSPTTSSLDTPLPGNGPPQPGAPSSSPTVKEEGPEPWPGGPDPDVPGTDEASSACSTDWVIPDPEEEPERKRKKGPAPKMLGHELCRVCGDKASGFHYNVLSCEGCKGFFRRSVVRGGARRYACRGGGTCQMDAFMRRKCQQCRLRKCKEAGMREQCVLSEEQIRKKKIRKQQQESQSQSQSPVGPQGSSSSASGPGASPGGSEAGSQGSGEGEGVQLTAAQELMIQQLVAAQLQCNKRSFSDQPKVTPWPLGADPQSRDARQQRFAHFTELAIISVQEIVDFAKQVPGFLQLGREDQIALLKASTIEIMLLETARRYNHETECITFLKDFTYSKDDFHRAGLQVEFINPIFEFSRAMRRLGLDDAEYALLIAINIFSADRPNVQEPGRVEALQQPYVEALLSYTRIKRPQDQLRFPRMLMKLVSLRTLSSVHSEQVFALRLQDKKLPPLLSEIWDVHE
Large screens that a line does not name were inactive (follow-up assays come after a bar, where shown); ! = repeats disagree.

CSCc1ccc(C(=O)Nc2cccc(C)c2C)cc1	hgDAF-12 ag 14, ssDAF-12 act 1.7 | hgDAF12 ag 11 | LXRb DAF12 ctr inactive
COc1ccc2c(c1)N[C@@](CCNC=O)(c1[nH]c3ccccc3c1CCNC=O)C2=O	none (no result: DAX1 inh-1, DAX1 inh-2)
Cc1ccc(O)c(C2=NNC(c3ccc(Cl)cc3)C2)c1 (centres undefined)	hgDAF-12 ag 15, hcDAF12 agonist 5.7 | hgDAF12 ag 13 | LXRb DAF12 ctr inactive
CCOc1ccc(N2C(=O)c3ccccc3C2O)cc1 (centres undefined)	hgDAF-12 ag 20, DAX1 inh-1 3.8 | hgDAF12 ag inactive | LXRb DAF12 ctr inactive
Nc1c(OS(=O)(=O)c2ccccc2)cccc1OS(=O)(=O)c1ccccc1	hgDAF-12 ag 18 | hgDAF12 ag 14 | LXRb DAF12 ctr inactive
Cn1cccc1C(=O)NCc1ccc(Cl)cc1	none
COc1ccc(NC(=O)CSC2CCCCC2)cc1	hgDAF-12 ag 23 | hgDAF12 ag 15 | LXRb DAF12 ctr inactive
O=c1[nH]c2ccccc2nc1/C=C/c1ccc(F)cc1	hgDAF-12 ag 16 | hgDAF12 ag 11 | LXRb DAF12 ctr inactive
O=C(O)Cc1sc(-c2ccc(Cl)cc2)nc1-c1ccccc1	none
Fc1ccc(-c2n[nH]c(=S)n2N=Cc2cccc(OCc3ccccc3)c2)cc1	none (no result: DAX1 inh-2)
COC(=O)[C@H]1C[C@@]2(CC=C(C)C)c3ccccc3N(C(=O)OC(C)(C)C)[C@H]2N1C(=O)OC(C)(C)C	none (no result: DAX1 inh-1, DAX1 inh-2)
O=C(Nc1ccn(-c2ccccc2)n1)c1ccccc1Br	hgDAF-12 ag 20 | hgDAF12 ag inactive | LXRb DAF12 ctr inactive
CC(=O)Nc1ccc(N=Cc2ccc(OCc3ccccc3)cc2)cc1	hgDAF-12 ag 14 | hgDAF12 ag 11 | LXRb DAF12 ctr inactive
O=C(O)CC(=O)Nc1ccccc1	none
CC(=O)c1cc(-c2ccc([N+](=O)[O-])cc2)c(=O)n2c1CCC2	none (no result: DAX1 inh-2)
COC(=O)c1ccccc1Oc1ccc(NC(=O)c2ccco2)cc1	hgDAF-12 ag 13 | hgDAF12 ag inactive | LXRb DAF12 ctr inactive
O=C(/C=C/c1ccccc1[N+](=O)[O-])NCc1ccc(Cl)cc1	none
O=C(Nc1ccc(NC(=O)c2ccco2)nc1)c1cccc(F)c1	hgDAF-12 ag 13 | hgDAF12 ag 16 | LXRb DAF12 ctr inactive
O=C(N/N=C/c1ccco1)c1cc(-c2ccc3ccccc3c2)n[nH]1	hgDAF-12 ag 15 | hgDAF12 ag inactive | LXRb DAF12 ctr inactive
Cc1ccc(-n2c(SCC(=O)c3ccc(O)c(O)c3)nnc2-c2ccccc2)cc1	none (no result: DAX1 inh-2)
CCn1c(SCc2ccccc2Cl)nc2ccccc21	none
Cn1nnc2cc(C(=O)Nc3ccc4ccccc4c3)ccc21	hgDAF-12 ag 15 | hgDAF12 ag 17 | LXRb DAF12 ctr inactive
O=C(Nc1ccc(NC(=O)c2ccccc2F)cn1)c1ccco1	hgDAF-12 ag 14 | hgDAF12 ag inactive | LXRb DAF12 ctr inactive
CC1CCN(c2ccc(C(=O)O)cc2NS(=O)(=O)c2ccc(Cl)s2)CC1	none (no result: DAX1 inh-2)
CCCCNC(=O)CO/N=C(\C)c1cc2ccccc2o1	none
O=C(NCCO)C1(C(=O)C2CC2)CC(c2ccccn2)=NO1 (centres undefined)	none (no result: DAX1 inh-2)
COc1ccc(/C=N/Nc2ccc([N+](=O)[O-])cc2)cc1O	hgDAF-12 ag 17, DAX1 inh-2 7.8 | hgDAF12 ag 17 | LXRb DAF12 ctr inactive
Cc1ccc(Cc2c(-c3ccc(Br)cc3)nc3ccc(Br)cn23)cc1	hgDAF-12 ag 17 | hgDAF12 ag inactive | LXRb DAF12 ctr inactive
COc1cccc(-c2nnc(SCC(=O)Nc3ccc(OCc4ccccc4)cc3)n2Cc2ccco2)c1	none (no result: DAX1 inh-2)
COc1ccc(C2=Nn3c(nnc3C3CCCCC3)SC2)cc1	none (no result: DAX1 inh-2)
O=C(NC(=S)Nc1cccnc1)c1cccs1	none
O=C1CC(/C=C/c2ccc(Cl)cc2)=Nc2ccccc2N1	hgDAF-12 ag 17 | hgDAF12 ag inactive | LXRb DAF12 ctr inactive
COC(=O)[C@]12C[C@H](CC(=O)NCC34CC5CC(CC(C5)C3)C4)C(=O)N(Cc3ccc(Cl)cc3Cl)C1=C[C@H](C(C)C)O[C@@H]2C1CC1	none (no result: DAX1 inh-2)
O=C(Cc1c[nH]c2ccccc12)Nc1ccc(Nc2cccnc2)c(-c2ccc(F)c(F)c2)c1	none (no result: DAX1 inh-2)
N#Cc1c(-c2ccccc2)nc(-c2ccccc2)[nH]c1=O	none
CC(C)(C)OC(=O)N1Cc2cc3ccccc3nc2C1	hgDAF-12 ag 16, DAX1 inh-1 3.6 | hgDAF12 ag 13 | LXRb DAF12 ctr inactive
O=C(Nc1ccc(N2CCCC2)cc1)c1ccc2ccccc2c1	hgDAF-12 ag 16 | hgDAF12 ag 12 | LXRb DAF12 ctr inactive
COc1ccc(NC(=O)c2ccc(C)cc2)cc1	hgDAF-12 ag 14.3, DAX1 inh-1 3.9 | hgDAF12 ag 17.8 | LXRb DAF12 ctr inactive
CN(C)c1ccc(/C=N/OC(=O)Nc2ccccc2)cc1	hgDAF-12 ag 14, hcDAF12 agonist 5.8 | hgDAF12 ag 18 | LXRb DAF12 ctr inactive
COc1ccccc1NS(=O)(=O)c1cccc(NC(=O)Nc2ccccc2)c1	none
CC(C)(C)NC(=O)C(c1cc2ccccc2o1)n1c(=O)c(-c2cc3ccccc3[nH]2)nc2ccccc21 (centres undefined)	none (no result: DAX1 inh-2)
CN(C)C=NC(=O)c1cc(C(=O)c2ccc(C(C)(C)C)cc2)c[nH]1	hgDAF-12 ag 14.0, DAX1 inh-1 4.4 | hgDAF12 ag 15.6 | LXRb DAF12 ctr inactive
Cc1cc(C)n2nc(SCC(=O)Nc3ccc(O)cc3)nc2n1	hgDAF-12 ag 15 | hgDAF12 ag inactive | LXRb DAF12 ctr inactive
Cc1ccc(O)c(C2=NNC(O)(C(F)(F)F)C2)c1 (centres undefined)	none
CC(C)(N[C@@H](Cc1ccccc1)C(=O)NCCCc1ccccc1)C(=O)NCc1ccccc1	none (no result: DAX1 inh-1, DAX1 inh-2)
O=C(Cc1ccccc1F)N1CCC(n2nnc3ncccc32)CC1	none (no result: DAX1 inh-2)
COC(=O)[C@]12C[C@H](CC(=O)NCCC(C)C)C(=O)N(Cc3ccco3)C1=C[C@H](C(C)(C)C)O[C@@H]2C	none (no result: DAX1 inh-2)
Nc1ccc(-c2nc3ncccc3o2)c(Cl)c1	hgDAF-12 ag 18, DAX1 inh-2 5.6, hcDAF12 agonist 6.0 | hgDAF12 ag 16 | LXRb DAF12 ctr inactive
O=C(NCCc1ccccc1)c1ccc(-c2cccnc2)c2ccoc12	hgDAF-12 ag 14.2, DAX1 inh-1 4.3 (no result: DAX1 inh-2) | hgDAF12 ag 10.6 | LXRb DAF12 ctr inactive
Nc1nc2ccccc2n1C(=O)CCc1ccccc1	hgDAF-12 ag 14, DAX1 inh-2 5.0 | hgDAF12 ag 18 | LXRb DAF12 ctr inactive
Cn1c(SCc2ccccc2Cl)nc2ccccc21	hgDAF-12 ag 14.1 | hgDAF12 ag 14.9 | LXRb DAF12 ctr inactive
